One assay deals with ICAM4. The assay is described as follows: pooled miR-30 sensor sort-seq; sequence = guide strand. To be noted: shRNA.
As to TTCATAGCTAGGCACTTGCATA, the sensor-assay potency score (higher = more potent) was -1.17.

In turn, TAGCCCACCGGGAACACTGTAG had a sensor-assay potency score (higher = more potent) of -0.579.

In the case of TTTTCCTGCGCAGGTCACGAGG, the sensor-assay potency score (higher = more potent) is -1.77.

Regarding TTTGTAGGCGGTGATCCTGGAG, the sensor-assay potency score (higher = more potent) was -0.0996.

TATTCCTCTTTTTCTCGCTCAG: the sensor-assay potency score (higher = more potent) was -0.694.

The target in another assay is ICOS. Described as above. To be noted: shRNA.
Turning to TTGACTGATACAGTCATTCTTC, the sensor-assay potency score (higher = more potent) came to 0.168.

TTGTGAAATATAAACATCTCAT: the sensor-assay potency score (higher = more potent) was -0.925.

Take TAGTATGATAGTGAAATGCGGA: the sensor-assay potency score (higher = more potent) was -0.711.

As to TTGTGAATTATTATTCATCTTG, the sensor-assay potency score (higher = more potent) was -0.481.

TAAACTACAACATAATCCCAGT returned a sensor-assay potency score (higher = more potent) of -0.438.

Turning to TTTAAGAATCTTTCTAGCCAAA, the sensor-assay potency score (higher = more potent) is -1.13.

As for TAAAATTTGTACACCTCCGTTG, the sensor-assay potency score (higher = more potent) was -0.108.

For TAAACATCTCATAATTGGCAGA, the sensor-assay potency score (higher = more potent) is -0.689.

On to TACTGTACTGTACACATCCAGC, for which the sensor-assay potency score (higher = more potent) is -0.859.

Regarding TTTGTCTTAGTGAGATCGCAGA, the sensor-assay potency score (higher = more potent) is -0.78.

The sequence TTTTGTCTTAGTGAGATCGCAG had a sensor-assay potency score (higher = more potent) of -0.217.

As to TTGTGATTCATAAATATGCAAA, the sensor-assay potency score (higher = more potent) was -1.24.

A further assay deals with IDI2. The assay is described as above. To be noted: shRNA.
Sequence TTTTCTTCCAGTTCTGCTGGGT displayed a sensor-assay potency score (higher = more potent) of 0.298.

As for TAAACGTCGAGTCACTTGGCTG, the sensor-assay potency score (higher = more potent) is -1.26.

The sequence TAGGATGCAAGATTGAATGTGT displayed a sensor-assay potency score (higher = more potent) of 0.9.

With TTTCTCAATGTTTTCGTTCAGA, the sensor-assay potency score (higher = more potent) is -0.492.

In the case of TTTCGTGTCCGACCTCTGCTGT, the sensor-assay potency score (higher = more potent) is -0.749.

As to TTGTGAAGCTCCACAAACGGGG, the sensor-assay potency score (higher = more potent) is -0.921.

TTGTCATGAACACAATGTCCTC gave a sensor-assay potency score (higher = more potent) of -1.35.

In turn, TAGTGATTTATACATGATGGGC came in with a sensor-assay potency score (higher = more potent) of -1.3.

As to TAACCTTATCATTCTCATCCAC, the sensor-assay potency score (higher = more potent) is -0.207.

Consider TTTCGTTTCACTGGGATCCGGG, for which the sensor-assay potency score (higher = more potent) was -0.0224.

ATTCTCATCCACAACAATCAGC yielded a sensor-assay potency score (higher = more potent) of -0.745.

As to TTATTTGTAAGCATATTACTGA, the sensor-assay potency score (higher = more potent) came out at 0.0641.

In a further assay the target is IER5. The description is as above. The following applies: shRNA.
On to TTCCAAGCTTGAACTCTTCTGT, for which the sensor-assay potency score (higher = more potent) is 0.444.

On to ATAAGGTCTTTCCACTTCGGGC, for which the sensor-assay potency score (higher = more potent) was -1.59.

TACAAAAATCAATACAACGAAG registered a sensor-assay potency score (higher = more potent) of -1.23.

In the case of TTTCCTAGAGTAATCACAGGAT, the sensor-assay potency score (higher = more potent) was found to be 0.282.

Turning to TTATGCAGCTTGATGCCGCCGC, the sensor-assay potency score (higher = more potent) was -0.467.

Take TAAAAATATATCTTTTCTCTAT: the sensor-assay potency score (higher = more potent) was -0.862.

As to TATCGCAGCAGATCTGCCCGGG, the sensor-assay potency score (higher = more potent) is -0.199.

As for TTCATGTCTCTCAGCACCGGCT, the sensor-assay potency score (higher = more potent) is -0.831.

TTGTAGATCTTGCCCAGAGAGA gave a sensor-assay potency score (higher = more potent) of -1.34.

Consider TTATCGCAGCAGATCTGCCCGG, for which the sensor-assay potency score (higher = more potent) is -0.618.

Turning to TTCTTATGCAGCTTGATGCCGC, the sensor-assay potency score (higher = more potent) was -0.805.

Source of the values: the OligoGym collection.
Also: reference of the scale not given here.
